Data on eight compounds can be found in PubChem BioAssay (NCATS).

For test [1], the target named is Androgen receptor (Homo sapiens) (UniProt P10275). Briefly: qHTS assay for small molecule agonists of androgen receptor signaling (AID 588515; active = well fitted curve in the direction sought with a large enough effect in the signal ratio, with a control signal flat; the % refers to the signal ratio; also: % is scaled to controls: 0 for no effect and ±100 for the full control effect). To be noted: AR-UAS-bla HEK293, beta-lactamase ratio, agonist 16 h; stronger effect = higher value. Put shortly:
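Stimulation of an AR-responsive β-lactamase reporter in GripTite HEK293 cells was measured after 16 h compound exposure at 37 °C, via CCF4 fluorescence after 2 h RT. EC50 from Hill fits, normalized to R1881 at 30 nM.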
Background: qHTS replaces the single test concentration by a dilution series.

Test [2] addresses Glucocorticoid receptor (Homo sapiens) (UniProt P04150). Kind of test: qHTS assay for small molecule agonists of glucocorticoid receptor signaling (AID 588532; active = well fitted curve in the direction sought with a large enough effect in the signal ratio, with a control signal flat; the % refers to the signal ratio;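 also: 100% = dexamethasone at 0.1 µM and 0% = DMSO only wells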). To be noted: HeLa MMTV-bla, beta-lactamase ratio, agonist, 18 h; stronger effect = higher value; percent of dexamethasone control, DMSO zero. In short, it runs like this: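 MMTV-bla HeLa beta-lactamase reporter cells in 1% charcoal/dextran FBS medium, compounds up to 92 uM for 18 h at 37 C, CCF4 readout; normalized to 0.1 uM dexamethasone (100%), EC50 and efficacy from Hill fits.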

The target of test [3] is Estrogen receptor (Homo sapiens) (UniProt P03372). Kind of test: qHTS assay for small molecule agonists of estrogen receptor alpha signaling (AID 588514). Also: nearly all actives have a fitted effect of over 70% in size. Also: potency is read from the fitted curve at half-maximal effect.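 As to activation: 0% = vehicle only and 100% = reference agonist.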 To be noted: ER-alpha-UAS-bla HEK293, beta-lactamase ratio, 18 h; series mostly up to 76.8 µM. In short, it runs like this: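 Fluorescence from CCF4 cleavage reports ER-alpha-driven beta-lactamase expression in HEK 293 cells treated 18 hrs at 37 C. Data normalized to 17-beta-estradiol (20 nM) and DMSO, fitted to Hill equation.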

Test [4] has as its target Bile acid receptor (Homo sapiens) (UniProt Q96RI1). Briefly: qHTS assay for small molecule antagonists of farnesoid X receptor signaling (AID 588526). Also: % is scaled to controls: 0 for no effect and ±100 for the full control effect. To be noted: HEK293T FXR-UAS-bla, beta-lactamase ratio, antagonist mode; series mostly up to 76.7 µM. In short, it runs like this:
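Antagonist mode: titrated compounds tested against chenodeoxycholic acid stimulation (normalized to 50 uM CDCA and DMSO) in GeneBLAzer HEK293T cells for 16 h. Beta-lactamase read by CCF4 fluorescence; IC50 from Hill fits.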

Test [5] concerns the target Androgen receptor (Homo sapiens) (UniProt P10275). Briefly: qHTS assay for small molecule antagonists of androgen receptor signaling (AID 588516; active = well fitted curve in the direction sought with a large enough effect in the signal ratio, with a control signal flat, not every such curve was filed as active; the % refers to the signal ratio; also: % is scaled to controls: 0 for no effect and ±100 for the full control effect). To be noted: AR-UAS-bla HEK293, beta-lactamase ratio, antagonist mode, 16 h; series mostly up to 76.8 µM. Put shortly: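 Cells were plated and incubated 5 h, compounds added in titration, then R1881 (10 nM final) as agonist. After 16 h at 37 C, CCF4 substrate was loaded for 2 h at room temperature and fluorescence measured.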

Test [6] addresses Glucocorticoid receptor (Homo sapiens) (UniProt P04150). Briefly: qHTS assay for small molecule antagonists of glucocorticoid receptor signaling (AID 588533; active = well fitted inhibition curve with a large enough effect in the signal ratio, with a control signal flat, not every such curve was filed as active; the % refers to the signal ratio;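 also: cells stimulated with 2 nM dexamethasone as agonist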; also: potency is read from the fitted curve at half-maximal effect). To be noted: HeLa MMTV-bla, GRE beta-lactamase ratio, antagonist mode, 18 h; series mostly up to 76.8 µM. In short, it runs like this:
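Antagonist-mode qHTS: compound titrations added to GRE-bla HeLa cells, then dexamethasone 2 nM final; 18 h, 37 C. CCF4 FRET fluorescence normalized to dexamethasone and DMSO; IC50 from Hill fit.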

Test [7] in a line: qHTS assay for small molecule antagonists of peroxisome proliferator-activated receptor delta signaling (AID 588535; active = well fitted inhibition curve with a large enough effect in the signal ratio, with a control signal flat, not every such curve was filed as active; the % refers to the signal ratio;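 as to max response: cells co-treated with a PPAR-delta agonist as stimulator during compound exposure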). To be noted: HEK293T PPARd-UAS-bla, beta-lactamase FRET ratio, 18 h; 460 nm channel. Put shortly:
(§1)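 Beta-lactamase reporter read-out (405 nm excitation, 460/530 nm emission) after CCF4 loading for 2 hrs at RT. HEK293T PPAR-delta-UAS-bla cells, 2% charcoal/dextran FBS, compounds for 18 hrs at 37 C. Hill fit gave IC50 and efficacy.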

In test [8] the target is Peroxisome proliferator-activated receptor delta (Homo sapiens) (UniProt Q03181). The test is described as above. To be noted: HEK293T PPARd-UAS-bla, beta-lactamase FRET ratio, 18 h; series mostly up to 76.7 µM. Put shortly: as §1
For test [9], the target named is Peroxisome proliferator-activated receptor gamma (Homo sapiens) (UniProt P37231). Kind of test: qHTS assay for small molecule agonists of peroxisome proliferator-activated receptor gamma signaling (AID 588536; active = well fitted curve in the direction sought with a large enough effect in the signal ratio, with a control signal flat, not every such curve was filed as active; the % refers to the signal ratio; also: potency is read from the fitted curve at half-maximal effect;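 as to activation: 0% = DMSO basal wells and 100% = rosiglitazone at 2 µM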). To be noted: HEK293 PPARg-UAS-bla, beta-lactamase ratio, 16 h; series mostly up to 76.7 µM. In short, it runs like this: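 Compound treatment: 16 h, 37 C, HEK293 GeneBLAzer cells. Detection: CCF4, 2 h RT. Values: Hill-fit EC50, efficacy as % of 2 uM rosiglitazone.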

Test [10] addresses Estrogen receptor (Homo sapiens) (UniProt P03372). Kind of test: qHTS assay for small molecule antagonists of estrogen receptor alpha signaling (AID 588513; active = well fitted curve in the direction sought with a large enough effect in the signal ratio, with a control signal flat, not every such curve was filed as active; the % refers to the signal ratio; also: % is scaled to controls: 0 for no effect and ±100 for the full control effect). To be noted: ER-alpha-UAS-bla HEK293, beta-lactamase ratio, antagonist mode; series mostly up to 76.9 µM. In short, it runs like this: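 Fluorescence from CCF4 substrate after 2 h at room temperature gave reporter activity; cells had been exposed to compound and 0.5nM 17-beta-estradiol for 18 h at 37 C. Hill-equation fitting yielded IC50 and maximal response.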

Inconclusive results are not listed. Activity calls are given as the source filed them. Unless noted, calls follow the shape of the full dose curve.

Estrogen receptor (Homo sapiens), sequence (P03372 whole entry, looked up): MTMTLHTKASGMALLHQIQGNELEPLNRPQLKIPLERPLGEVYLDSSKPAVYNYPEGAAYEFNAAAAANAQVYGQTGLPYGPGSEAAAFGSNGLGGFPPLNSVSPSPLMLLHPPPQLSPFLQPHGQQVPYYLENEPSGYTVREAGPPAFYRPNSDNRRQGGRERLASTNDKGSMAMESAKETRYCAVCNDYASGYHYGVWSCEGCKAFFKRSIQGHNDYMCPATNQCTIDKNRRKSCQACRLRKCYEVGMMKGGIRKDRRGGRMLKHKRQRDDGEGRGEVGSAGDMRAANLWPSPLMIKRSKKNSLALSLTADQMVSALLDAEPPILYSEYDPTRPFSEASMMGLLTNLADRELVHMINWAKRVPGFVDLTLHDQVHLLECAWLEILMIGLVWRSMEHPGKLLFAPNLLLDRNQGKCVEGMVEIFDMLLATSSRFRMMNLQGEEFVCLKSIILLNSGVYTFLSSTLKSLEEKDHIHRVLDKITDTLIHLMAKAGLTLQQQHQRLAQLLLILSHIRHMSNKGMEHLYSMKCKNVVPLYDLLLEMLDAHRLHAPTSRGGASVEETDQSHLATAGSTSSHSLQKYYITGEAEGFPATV
Androgen receptor (Homo sapiens), sequence (P10275 whole entry, looked up): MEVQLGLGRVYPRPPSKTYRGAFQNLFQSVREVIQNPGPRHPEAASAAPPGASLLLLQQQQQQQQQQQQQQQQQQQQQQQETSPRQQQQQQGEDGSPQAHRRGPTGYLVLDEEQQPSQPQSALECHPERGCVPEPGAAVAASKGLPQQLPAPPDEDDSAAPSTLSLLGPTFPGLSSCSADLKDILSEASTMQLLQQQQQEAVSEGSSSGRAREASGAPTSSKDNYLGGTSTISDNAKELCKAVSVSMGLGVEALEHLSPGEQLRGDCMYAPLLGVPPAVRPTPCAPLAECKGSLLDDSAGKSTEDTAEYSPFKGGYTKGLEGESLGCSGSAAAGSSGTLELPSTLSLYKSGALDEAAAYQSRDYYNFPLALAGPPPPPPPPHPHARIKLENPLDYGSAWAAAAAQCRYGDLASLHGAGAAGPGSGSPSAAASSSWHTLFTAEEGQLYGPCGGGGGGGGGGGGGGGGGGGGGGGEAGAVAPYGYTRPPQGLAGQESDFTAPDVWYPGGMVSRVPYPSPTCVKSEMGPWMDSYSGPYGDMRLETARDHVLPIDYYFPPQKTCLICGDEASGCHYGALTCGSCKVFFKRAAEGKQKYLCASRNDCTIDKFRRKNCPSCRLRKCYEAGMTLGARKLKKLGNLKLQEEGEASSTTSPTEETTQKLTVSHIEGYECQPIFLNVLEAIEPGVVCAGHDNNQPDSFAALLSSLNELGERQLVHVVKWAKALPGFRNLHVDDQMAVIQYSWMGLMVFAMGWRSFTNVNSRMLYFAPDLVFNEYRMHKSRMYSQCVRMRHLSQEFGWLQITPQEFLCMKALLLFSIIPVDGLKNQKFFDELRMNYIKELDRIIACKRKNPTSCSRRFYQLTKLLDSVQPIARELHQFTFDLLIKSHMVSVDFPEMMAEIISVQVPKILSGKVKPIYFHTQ
Peroxisome proliferator-activated receptor gamma (Homo sapiens), sequence (P37231 whole entry, looked up): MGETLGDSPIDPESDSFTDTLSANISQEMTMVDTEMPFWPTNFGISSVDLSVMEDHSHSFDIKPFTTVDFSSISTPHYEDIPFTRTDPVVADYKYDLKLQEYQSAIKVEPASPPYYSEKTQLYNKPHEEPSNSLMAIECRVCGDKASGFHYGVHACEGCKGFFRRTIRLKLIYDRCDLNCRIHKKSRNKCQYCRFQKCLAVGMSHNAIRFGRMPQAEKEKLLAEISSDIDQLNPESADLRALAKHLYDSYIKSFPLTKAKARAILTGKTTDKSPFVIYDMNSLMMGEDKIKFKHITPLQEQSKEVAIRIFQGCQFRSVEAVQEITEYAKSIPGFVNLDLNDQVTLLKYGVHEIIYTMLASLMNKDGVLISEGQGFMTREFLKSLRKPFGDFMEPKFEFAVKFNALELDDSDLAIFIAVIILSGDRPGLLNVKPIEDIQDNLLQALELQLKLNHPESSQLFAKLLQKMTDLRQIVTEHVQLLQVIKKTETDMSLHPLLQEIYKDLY
Bile acid receptor (Homo sapiens), sequence (Q96RI1 whole entry, looked up): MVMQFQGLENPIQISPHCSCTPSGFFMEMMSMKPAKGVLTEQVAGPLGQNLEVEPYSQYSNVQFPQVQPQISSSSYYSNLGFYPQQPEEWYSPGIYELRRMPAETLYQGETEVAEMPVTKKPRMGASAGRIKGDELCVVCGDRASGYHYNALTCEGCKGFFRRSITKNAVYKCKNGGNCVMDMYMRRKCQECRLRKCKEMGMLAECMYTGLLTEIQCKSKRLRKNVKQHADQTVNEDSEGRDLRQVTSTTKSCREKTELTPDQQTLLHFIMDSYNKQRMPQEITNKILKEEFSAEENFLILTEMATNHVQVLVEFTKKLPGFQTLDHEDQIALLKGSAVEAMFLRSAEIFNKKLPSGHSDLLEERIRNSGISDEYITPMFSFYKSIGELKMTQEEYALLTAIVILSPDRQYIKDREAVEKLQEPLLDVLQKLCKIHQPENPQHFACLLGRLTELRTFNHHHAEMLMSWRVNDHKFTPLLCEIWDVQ
Glucocorticoid receptor (Homo sapiens), sequence (P04150 whole entry, looked up): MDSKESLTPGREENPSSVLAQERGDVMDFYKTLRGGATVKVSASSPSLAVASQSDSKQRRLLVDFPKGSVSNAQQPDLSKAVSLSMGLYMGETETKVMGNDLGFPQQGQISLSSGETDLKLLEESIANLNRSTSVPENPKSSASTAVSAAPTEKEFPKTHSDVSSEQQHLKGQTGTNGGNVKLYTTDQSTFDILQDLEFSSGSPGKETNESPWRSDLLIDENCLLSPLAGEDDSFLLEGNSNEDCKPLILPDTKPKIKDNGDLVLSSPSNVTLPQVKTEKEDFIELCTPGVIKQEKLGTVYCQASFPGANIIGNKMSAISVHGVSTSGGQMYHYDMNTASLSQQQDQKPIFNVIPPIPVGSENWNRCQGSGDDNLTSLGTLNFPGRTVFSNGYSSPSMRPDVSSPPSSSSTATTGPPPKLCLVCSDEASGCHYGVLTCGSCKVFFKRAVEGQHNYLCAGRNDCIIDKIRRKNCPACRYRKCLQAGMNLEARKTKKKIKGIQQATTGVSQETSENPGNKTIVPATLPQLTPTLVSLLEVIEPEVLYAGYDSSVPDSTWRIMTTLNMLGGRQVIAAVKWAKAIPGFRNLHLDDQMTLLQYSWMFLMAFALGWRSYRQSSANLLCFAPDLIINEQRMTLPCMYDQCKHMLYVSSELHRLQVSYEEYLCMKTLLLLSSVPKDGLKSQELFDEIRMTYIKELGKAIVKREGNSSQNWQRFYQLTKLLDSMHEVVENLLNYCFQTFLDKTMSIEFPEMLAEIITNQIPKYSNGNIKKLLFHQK
Peroxisome proliferator-activated receptor delta (Homo sapiens), sequence (Q03181 whole entry, looked up): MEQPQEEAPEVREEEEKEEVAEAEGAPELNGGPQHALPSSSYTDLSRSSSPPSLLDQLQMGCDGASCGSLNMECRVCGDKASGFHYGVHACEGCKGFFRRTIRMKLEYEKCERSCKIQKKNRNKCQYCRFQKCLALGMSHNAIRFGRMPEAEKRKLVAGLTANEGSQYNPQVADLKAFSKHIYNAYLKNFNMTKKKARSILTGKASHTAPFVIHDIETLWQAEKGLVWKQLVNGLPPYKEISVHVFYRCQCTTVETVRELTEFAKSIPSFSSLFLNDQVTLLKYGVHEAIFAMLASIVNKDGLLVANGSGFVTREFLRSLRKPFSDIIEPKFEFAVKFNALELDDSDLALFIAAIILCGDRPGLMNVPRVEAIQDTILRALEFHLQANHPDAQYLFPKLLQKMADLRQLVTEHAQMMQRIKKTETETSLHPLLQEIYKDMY

Take `CC[C@@H]1Cc2cc(O)ccc2C2=C1c1ccc(O)cc1C[C@H]2CC`: the activation in test [1] is -13.9% (inactive); in [2], -4.83% (inactive).

Regarding `C/C(=C\c1ccc(C(=O)O)cc1)c1ccc2c(c1)C(C)(C)CCC2(C)C`, the Potency entry in test [3] was “inactive”. The result in [4] was inactive. Also, the activation in test [2] was -4.65% (inactive).

Turning to `CCCc1c(OCCCOc2ccc(OCC(=O)O)cc2)ccc(C(C)=O)c1O`, the activation is -2.09% (inactive) in test [1] and -12.7% (inactive) in test [2]. The outcome in [5] and in [4] was inactive. In addition, the Potency entry in test [6] was “inactive”.

As to `CC(=O)C(C)=O`, the outcome in test [4] and in test [8] was inactive. Moreover, the activation in [2] was 6.3% (inactive). Besides, the Potency entry in test [6] and in test [9] was “inactive” throughout. In test [7], the max response turned out to be 5.57%.

Consider `CCCCCCCCCCCCCCSCC(=O)O`, for which the Potency entry in test [3] and in test [6] was “inactive” each time. In addition, the activation in test [1] was -2.58% (inactive). Also, the result in test [5] was inactive. Further, the Potency in test [9] is 28.2 µM (active).

`CCCc1c(-c2ccc(O)cc2)nn(-c2ccc(O)cc2)c1-c1ccc(O)cc1`: the values for the Potency in [3] and in test [6] were 0.0112 µM (active) and 28.2 µM (active), respectively.

Take `NC(=O)c1ccccc1`: the outcome in [10], in test [5] and in test [4] was inactive. Also, the Potency result in test [3], in [6] and in test [9] was “inactive” throughout. The figures for the activation in test [1] and in test [2] were -3.5% (inactive) and -7.58% (inactive), respectively.

As to `CC1=C(/C=C/C(C)=C/C=C/C(C)=C\C(=O)O)C(C)(C)CCC1`, the activation in [2] was -7.34% (inactive). For the same compound, in [7], the max response came out at 61.4%. In test [8], the result was inactive.
